Source: PubChem (Broad Institute)
This is one part of a sample in which hits are shown more often than they occur.
DUX4 inh: inhibitors of DUX4-driven ZSCAN4 reporter expression, primary screen, 293T cells, Gaussia and Italica luciferase. 293T-iDUX4 ZSCAN4-Gaussia luciferase reporter, 24 h; stronger effect = lower value. activity change, negative = inhibition, % (no concentration beside the values). 37,000 compounds, 0.8% hits. AID 1224904, 2016;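 active = mean inhibition of at least 10% in the main channel, exceeding the control channel by a set limit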;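 also: 0% = median of neutral control wells and -100% = median of positive control wells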
An asterisk follows results filed as active; ! = not confirmed by another sample.

SMILES | DUX4 inh
O=S(=O)(c1ccc(F)cc1)N1CCCCN2[C@H](CO)[C@H](c3ccc(C4=CCCCC4)cc3)[C@@H]2C1 | -42.3*
O=C(C[C@@H]1C[C@@H]2c3cc(NC(=O)CC4CC4)ccc3O[C@@H]2[C@@H](CO)O1)NCc1ccc(Cl)cc1 | 0.6
O=C(CN1CCOCC1)N1CCCCN2[C@@H](CO)[C@@H](c3ccc(C#Cc4ccccc4F)cc3)[C@@H]2C1 | -9.2
COc1ccccc1CN(C)C[C@H]1OCc2ccccc2-c2c(n(C)c3ccccc23)C(=O)N([C@@H](C)CO)C[C@H]1C | 1.1
C[C@@H]1CN([C@H](C)CO)C(=O)c2c(c3ccccc3n2C)-c2ccccc2CO[C@H]1CN(C)Cc1cccc(F)c1 | -34.6*
C[C@H](CO)N1C[C@H](C)[C@H](CN(C)Cc2cccc(O)c2)OCc2ccccc2-c2c(n(C)c3ccccc23)C1=O | -29.0*
COc1ccc(CN2C[C@@H](O)COC[C@@H]3O[C@@H](CC(=O)NCCN4CCCC4)CC[C@H]32)cc1 | 7.1
CC(=O)N1[C@@H]2Cn3c(ccc(-c4ccccc4F)c3=O)[C@H]1[C@@H](C(=O)N1CCOCC1)[C@@H]2CO | 6.7
COc1cccc(-c2ccc(C3[C@H]4CNC[C@@H]3N4S(=O)(=O)Cc3ccccc3)cc2)c1 (stereo partly drawn) | 3.8
CC(C)NC(=O)N1CC2(C1)[C@H](c1ccccc1)[C@H](CO)N2C(=O)C1CC1 | 8.3
O=C(C[C@@H]1C[C@H]2c3cc(NC(=O)Nc4ccc(C(F)(F)F)cc4)ccc3O[C@H]2[C@H](CO)O1)NCCc1ccccc1 | -47.4*
C[C@@H]1CN([C@H](C)CO)C(=O)c2c(c3ccccc3n2C)-c2ccccc2CO[C@@H]1CN(C)Cc1ccc(O)cc1 | -8.0
COc1ccc(S(=O)(=O)Nc2ccc3c(c2)[C@@H]2C[C@@H](CC(=O)N(C)C)O[C@@H](CO)[C@@H]2O3)cc1 | 0.3
COc1cccc(CN2CCCCN3[C@@H](CO)[C@@H](c4ccc(-c5ccccc5OC)cc4)[C@@H]3C2)c1 | 3.0
CO[C@H]1CN(C)C(=O)c2cc(NS(=O)(=O)c3ccc(F)cc3)ccc2OC[C@@H](C)NC[C@@H]1C | 2.4
C[C@@H]1CN([C@H](C)CO)C(=O)c2c(c3ccccc3n2C)-c2ccccc2CO[C@@H]1CN(C)Cc1ccc(C(F)(F)F)cc1 | -43.0*
Cc1ccccc1S(=O)(=O)N1[C@H](C#N)[C@H](c2ccc(-c3ccccc3)cc2)[C@H]1CO | -0.2
C[C@H](CO)N1C[C@H](C)[C@@H](CN(C)Cc2cccc(O)c2)OCc2ccccc2-c2ccccc2C1=O | -0.1
C[C@@H](O)C#Cc1ccc([C@@H]2[C@H](CO)N3CCCCN(C(=O)Nc4ccccc4)C[C@@H]23)cc1 | 13.8
CN1C(=O)c2cc(NC(=O)C3CCOCC3)ccc2OC[C@@H]2O[C@H](CC(=O)NC3CCCC3)CC[C@H]21 | -2.7
O=S(=O)(c1ccccc1)N1CCCCN2[C@H](CO)[C@H](c3ccc(C#Cc4cccnc4)cc3)[C@@H]2C1 | -56.4*
CCCN1C[C@@H](C)[C@@H](OC)CN(C)C(=O)c2cc(NS(=O)(=O)c3ccccc3)ccc2OC[C@H]1C | 6.9
CCC(=O)N1CC2(C1)[C@H](c1ccccc1)[C@@H](CO)N2C(=O)NC(C)C | 5.4
COc1ccccc1C#Cc1ccc([C@H]2[C@H]3CN(S(C)(=O)=O)CCCCN3[C@H]2CO)cc1 | 23.0
COCCNC(=O)C[C@@H]1C[C@H]2c3cc(NC(=O)CC4CC4)ccc3O[C@H]2[C@H](CO)O1 | 6.2
SMILES | DUX4 inh
CC(C)C(=O)Nc1ccc2c(c1)C(=O)N(C)[C@@H]1CC[C@@H](CC(=O)NCCc3ccccc3)O[C@@H]1CO2 | -5.4
O=C(C[C@@H]1C[C@@H]2c3cc(NC(=O)Cc4ccncc4)ccc3O[C@@H]2[C@H](CO)O1)NCc1cc(F)ccc1F | 7.1
C/C=C/c1ccc(C2[C@@H]3CN(S(=O)(=O)c4ccccc4F)C[C@H]2N3)cc1 (stereo partly drawn) | -6.0
c1ncc(-c2ccc(C3[C@@H]4CN(Cc5cocn5)C[C@H]3N4)cc2)cn1 (stereo partly drawn) | 12.4
CO[C@@H]1CN(C)C(=O)c2cc(NS(=O)(=O)c3ccccc3F)ccc2OC[C@@H](C)N(S(C)(=O)=O)C[C@H]1C | -0.2
CC(C)C[C@@H]1COCc2cn(nn2)CC[C@@H](Cc2ccccc2)C(=O)N1 | 0.5
C[C@H](NC(=O)C[C@H]1C=C[C@H](NC(=O)CN2CCOCC2)[C@H](CO)O1)c1ccccc1 | -0.4
N#C[C@@H]1[C@@H](c2ccc(-c3cccc(F)c3)cc2)[C@@H](CO)N1C(=O)NC1CCCC1 | 1.9
C/C=C/c1cnc2c(c1)C(=O)N([C@H](C)CO)C[C@@H](C)[C@H](CN(C)C(=O)NC1CCCC1)O2 | 1.4
COc1ccc(NC(=O)N(C)C[C@H]2Oc3ncc(-c4cccnc4)cc3C(=O)N([C@@H](C)CO)C[C@H]2C)cc1 | -2.2
COCCNC(=O)C[C@@H]1C[C@H]2c3cc(NS(=O)(=O)c4ccccc4)ccc3O[C@H]2[C@@H](CO)O1 | 3.9
COc1ccc(CN2CC3(CN(C(=O)C4CCC4)C3)c3c(n(C)c4cc(OC)ccc34)[C@@H]2CO)cc1 | -8.1
O=C(C[C@H]1C[C@H]2c3cc(NS(=O)(=O)c4ccc(F)cc4)ccc3O[C@H]2[C@@H](CO)O1)NCc1cccnc1 | 6.7
CC(C)NC(=O)N1CCCCN2[C@H](C1)[C@@H](c1ccc(C#Cc3ccccc3F)cc1)[C@@H]2CO | -46.8*
N#Cc1ccc(-c2ccc([C@H]3[C@H]4CN(C(=O)Nc5ccc(F)cc5)CCCCN4[C@H]3CO)cc2)cc1 | 38.9
COc1ccccc1C#Cc1ccc2c(c1)[C@@H]1[C@@H](CCN1C(=O)c1cccc(F)c1)[C@H](CO)N2 | -5.9
O=C(CN1CCOCC1)N1CCCCN2[C@H](CO)[C@@H](c3ccc(C#Cc4ccccc4F)cc3)[C@H]2C1 | -7.2
O=C(C[C@@H]1C[C@H]2c3cc(NC(=O)Nc4ccc(C(F)(F)F)cc4)ccc3O[C@H]2[C@H](CO)O1)NCc1ccc(Cl)cc1 | -37.1*
OC[C@H]1[C@H](c2ccc(-c3ccccc3F)cc2)[C@@H]2CN(Cc3ccncc3)CCCCN12 | 1.6
O=C(c1ccc2c(c1)OCO2)N1CC[C@@H]2[C@H](CO)Nc3ccc(C#Cc4ccccc4)cc3[C@@H]21 | -54.2*
Cc1ccccc1-c1ccc([C@@H]2[C@@H](CO)N3CCCCN(C(=O)Nc4cccc(F)c4)C[C@@H]23)cc1 | -26.8*
Cc1ccccc1-c1ccc(C2[C@H]3CNC[C@@H]2N3S(=O)(=O)c2cccc(F)c2)cc1 (stereo partly drawn) | 2.2
COc1ccc2c3c(n(C)c2c1)[C@H](CO)N(C(=O)CC1CC1)CC31CN(Cc2ccncc2)C1 | 7.3
CO[C@@H]1CN(C)C(=O)c2ccc(NC(=O)c3ccccc3F)cc2OC[C@H](C)N(C)C[C@@H]1C | 2.1
COc1ccc2c3c(n(C)c2c1)[C@H](CO)N(Cc1ccccc1F)CC31CCN(C(C)=O)CC1 | 0.8
CN(C)C(=O)c1cccc(-c2ccc(C3[C@H]4CNC[C@@H]3N4S(=O)(=O)Cc3ccccc3)cc2)c1 (stereo partly drawn) | 8.9
